From PubChem BioAssay
Active and inactive are the calls of the source. No rule for the calls is given here.

Biological target: Lethal factor (Bacillus anthracis) (UniProt P15917)
Assay: Bacillus anthracis lethal factor inhibition, microsphere flow cytometry protease assay, validation at 10 µM (AID 588461)
Conditions: multiplex microsphere protease cleavage assay, hits give high values

SMILES | inhibition
CCOCC(=O)Nc1nc2ccccc2s1 | -0.2% (inactive)
COc1ccc(-c2coc3cc(OC(=O)N4CCOCC4)ccc3c2=O)cc1 | -0.4% (inactive)
CCCCCCCCCC(=O)OCC(O)CO (stereo not given) | -4.5% (inactive)
Cc1ccc2[nH]c3c(c2c1)CCNC3=O | -6.6% (inactive)
CC(/C=C1\SC(=O)N(CCCC(=O)O)C1=O)=C\c1ccccc1 | -5.6% (inactive)
COc1ccc(C(CC(=O)N2CCOCC2)C(C)C)cc1 (stereo not given) | -8.6% (inactive)
CN(C)CCOC(C)(c1ccccc1)c1ccccn1 (stereo not given) | -3.8% (inactive)
COc1ccc2c(c1OC)C(=O)OC2C1c2c(cc3c(c2OC)OCO3)CCN1C (stereo not given) | 0.2% (inactive)
O=C(N1CCCC1)C12CC3CC(C1)CC(C(=O)N1CCCC1)(C3)C2 | -8% (inactive)
Cc1ccccc1NC(=O)NCCc1c[nH]c2ccccc12 | -3.6% (inactive)
COc1ccc2nc(NC(=O)Nc3ccccc3)sc2c1 | -2.7% (inactive)
C[C@]12CCC(=O)C=C1CC[C@@H]1[C@@H]2[C@@H](O)C[C@@]2(C)[C@H]1CC[C@]2(O)C(=O)CO | -10.2% (inactive)
CC1(C)O[C@@H]2C[C@H]3[C@@H]4C[C@H](F)C5=CC(=O)C=C[C@]5(C)[C@@]4(F)[C@@H](O)C[C@]3(C)[C@]2(C(=O)CO)O1 | -6.8% (inactive)
CC(C)CN1CC(C(=O)O)CC1=O (stereo not given) | 1.5% (inactive)
CCCCC[C@H](O)/C=C/[C@@H]1[C@@H](C/C=C\CCCC(=O)O)[C@H]2CO[C@@H]1C2 | 3.3% (inactive)
C/C(=N\NC(=O)C1(C)CC1(Br)Br)c1ccc([N+](=O)[O-])cc1 (stereo not given) | -7.9% (inactive)
CCCCNc1cc(C(=O)O)cc(S(N)(=O)=O)c1Oc1ccccc1 | -3.2% (inactive)
Nc1cnn(C2OC(CO)C(O)C2O)c(=O)n1 (stereo not given) | -3.7% (inactive)
COc1ccc(C2C3CCCCC3(O)CCN2C(=O)c2cccs2)cc1 (stereo not given) | 5.5% (inactive)
CC(C)CC(=O)NC(NC(=O)CC(C)C)c1cccc([N+](=O)[O-])c1 | 3.9% (inactive)

SMILES | inhibition
CC(=O)CSc1ncnc2c1cnn2-c1ccccc1 | -1.6% (inactive)
CCOc1ccc(N2C(=O)CC(NCCNc3ccc([N+](=O)[O-])cn3)C2=O)cc1 (stereo not given) | -3.4% (inactive)
CC1=CC(=O)c2ccccc2C1=O | 6.7% (inactive)
Cc1ncc([N+](=O)[O-])n1CC(O)CCl (stereo not given) | 2.5% (inactive)
COc1ccc(Cc2noc(CN(C)CC3(N4CCOCC4)CCCCC3)n2)cc1OC | -0.4% (inactive)
Cc1ccc(Nc2ncccc2C(=O)O)cc1C | -6.3% (inactive)
Cc1[nH]c2ccccc2c1C(=O)C(=O)NCc1ccco1 | -5.5% (inactive)
C#C[C@]1(O)CC[C@H]2[C@@H]3CCc4cc(OC)ccc4[C@H]3CC[C@@]21C | -5.2% (inactive)
COc1cc2c(cc1OC)C1(CCCC1)CNC2c1cccc([N+](=O)[O-])c1 (stereo not given) | -9.4% (inactive)
CC(=O)NC1C(OCCOc2ccc(Cl)cc2Cl)OC(COC(C)=O)C(OC(C)=O)C1OC(C)=O (stereo not given) | -0.7% (inactive)
C[C@H](NC(=O)Nc1ccccc1F)C(=O)O | -3.2% (inactive)
COc1ccc(CCN2C(=O)CSC2c2ccc(OC)c(OC)c2)cc1OC (stereo not given) | 6.7% (inactive)
CCN(CC)CCNC(=O)c1cc(S(C)(=O)=O)ccc1OC | 4.7% (inactive)
OCCN1CCN(CCCN2c3ccccc3Sc3ccc(Cl)cc32)CC1 | 1.2% (inactive)
COc1cccc(OC2OC3COC(C)(C)OC3C(O)C2NC(C)=O)c1 (stereo not given) | 0.5% (inactive)
CCSc1nc(O)c(C2OC(=O)c3c2ccc(OC)c3OC)c(=O)n1CC (stereo not given) | -2.4% (inactive)
Cc1ccc(CSCC(=O)NCCCN2CCOCC2)cc1 | 3.8% (inactive)
C[C@H]1C[C@H]2[C@@H]3CCC4=CC(=O)C=C[C@]4(C)[C@@]3(Cl)[C@@H](O)C[C@]2(C)[C@@]1(O)C(=O)CO | 2.1% (inactive)
CCn1cc(CN2N=C(C)CC2c2ccccc2)c(C)n1 (stereo not given) | -2.2% (inactive)
COC(=O)c1ccc2c(c1)C(=O)/C(=C/c1ccc(O)cc1)O2 | -8.5% (inactive)
